According to PubChem BioAssay (NCATS):
Unmarked numbers belong to inactive results. Results filed as inconclusive are left out. Calls of active or inactive are those of the source. Unless noted, the call rests on the fitted dose curve; in most records, active means well fitted curve in the direction sought with a large enough effect; inconclusive means small, poorly fitted or top-dose-only effect, or another doubt; inactive means no such curve, though single readings can be large; an effect the other way counts as inactive or inconclusive.

Columns and labels:
[1] = target: Lysosomal acid glucosylceramidase (Homo sapiens) (UniProt P04062); experiment: Glucocerebrosidase-p2 (AID 348; in the data active means potency below about 10 µM; further: potency means the concentration at half of the fitted maximal effect); settings: purified GBA, blue fluorogenic substrate, 40 min
Lysosomal acid glucosylceramidase (Homo sapiens), sequence (P04062 whole entry, looked up): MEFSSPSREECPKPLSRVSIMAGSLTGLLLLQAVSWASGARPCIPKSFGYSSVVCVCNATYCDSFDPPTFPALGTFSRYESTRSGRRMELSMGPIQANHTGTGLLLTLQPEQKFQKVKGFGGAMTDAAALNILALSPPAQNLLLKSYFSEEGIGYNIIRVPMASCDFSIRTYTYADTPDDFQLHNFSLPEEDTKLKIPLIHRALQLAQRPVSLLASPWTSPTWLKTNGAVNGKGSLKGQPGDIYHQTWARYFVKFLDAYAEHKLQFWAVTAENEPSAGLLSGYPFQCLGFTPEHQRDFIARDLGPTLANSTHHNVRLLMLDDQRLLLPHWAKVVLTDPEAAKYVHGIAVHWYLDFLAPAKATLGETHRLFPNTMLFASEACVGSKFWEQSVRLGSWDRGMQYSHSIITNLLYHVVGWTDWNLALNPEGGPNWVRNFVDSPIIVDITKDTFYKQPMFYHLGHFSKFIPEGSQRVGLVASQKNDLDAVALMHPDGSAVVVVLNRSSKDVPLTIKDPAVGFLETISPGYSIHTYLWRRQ
In short: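 Compounds titrated from 0.6 nM upwards against 0.2 nM enzyme in pH 5.9 citric acid/KH2PO4, taurocholate, tween-20; blue fluorogenic substrate 80 uM, 40 min room temperature, stopped and read Ex 365/Em 440 for AC50.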

[2] = AP1 Signaling Pathway (AID 357; active means well fitted curve in either direction with a large enough effect, not every such curve was filed as active;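 further: ME-180 reporter cells stimulated with EGF at its EC50 level; on the % scale 0 is the no-effect control and ±100 the full control effect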); settings: ME-180 AP-1-bla reporter, EGF-induced, beta-lactamase ratio, 5 h; at 7.69 µM (top of the series) unless noted
In short: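 Titration-series screen for positive or negative modulators of EC50 EGF-induced signaling in ME-180 cells carrying an AP-1-driven beta-lactamase reporter. After 5 hours at 37 degrees Celsius, CCF4 460nm/530nm emission ratio gave %Activity; AC50 values derived.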

[3] = target: Cytochrome P450 1A2 (Homo sapiens) (UniProt P05177); experiment: p450-cyp1a2 (AID 410; calls by dose curve; further: potency means the concentration at half of the fitted maximal effect); settings: recombinant CYP1A2, luciferin-ME demethylation, luminescence; series mostly up to 57 µM
Cytochrome P450 1A2 (Homo sapiens), sequence (P05177 whole entry, looked up): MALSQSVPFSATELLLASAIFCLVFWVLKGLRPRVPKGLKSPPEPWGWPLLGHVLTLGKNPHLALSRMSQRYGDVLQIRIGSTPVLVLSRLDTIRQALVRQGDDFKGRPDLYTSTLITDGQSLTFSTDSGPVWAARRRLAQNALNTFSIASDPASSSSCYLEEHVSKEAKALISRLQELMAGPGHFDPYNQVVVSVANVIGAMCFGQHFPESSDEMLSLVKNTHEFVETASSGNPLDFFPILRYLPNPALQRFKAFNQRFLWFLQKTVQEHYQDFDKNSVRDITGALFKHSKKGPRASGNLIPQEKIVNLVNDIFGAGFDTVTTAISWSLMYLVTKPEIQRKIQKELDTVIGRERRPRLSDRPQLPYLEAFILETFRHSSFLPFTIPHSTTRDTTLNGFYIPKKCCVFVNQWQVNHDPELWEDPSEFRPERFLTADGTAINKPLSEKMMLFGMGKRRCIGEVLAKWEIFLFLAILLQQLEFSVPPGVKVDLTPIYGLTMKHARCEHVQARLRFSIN
In short: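 Luminescent readout of luciferin formed from Luciferin-ME by human CYP1A2; data normalized against complete inhibition by 57 uM furafylline. Enzyme 20nM, substrate 100uM at Km, 100mM KPO4 buffer, 60 min reaction at room temperature.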

[4] = NFAT Signaling Pathway (AID 444; active means well fitted curve in either direction with a large enough effect, not every such curve was filed as active;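 further: carbachol stimulus at about its EC50 of 1 µM final; on the % scale 0 is the no-effect control and ±100 the full control effect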); settings: Jurkat NFAT-bla M1, carbachol, beta-lactamase ratio, 5 h; at 7.69 µM (top of the series) unless noted
In short: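 Jurkat cells carrying an NFAT-driven β-lactamase reporter and co-transfected muscarinic M1 receptor were treated with compound plus carbachol (1 uM final, an EC50 level) for 5 h at 37 °C. CCF4 loading followed for 1 h at RT; 460/530 nm ratio gave %activity.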

[5] = Stat Signaling Pathway (AID 446; active means well fitted curve in either direction with a large enough effect, not every such curve was filed as active;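 further: ME-180 cervical cancer cells given 40 pM IL-6 alongside compound; SIE-controlled beta-lactamase reporter measured as 460/530 nm FRET emission ratio; on the % scale 0 is the no-effect control and ±100 the full control effect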); settings: ME-180 SIE beta-lactamase reporter, IL-6 stimulated, 5 h; at 7.69 µM (top of the series) unless noted
In short: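 ME-180 cells carrying a SIE-driven beta-lactamase reporter are stimulated with 40 pM IL-6 for 5 h at 37C in the presence of compound. The 460/530 nm FRET substrate ratio is read after 2.5 h at RT. Data are normalised to 300 pM IL-6 and to 125 nM JAK inhibitor controls.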

[6] = target: Glucocorticoid receptor (Homo sapiens) (UniProt P04150); experiment: GR-GFP Redistribution (AID 450;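 active means compounds whose dose series gives a full or clear partial fitted curve of increased nuclear translocation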; further: potency means the concentration at half of the fitted maximal effect); settings: U2OS GR-GFP nuclear translocation, laser cytometry, 2 h
Glucocorticoid receptor (Homo sapiens), sequence (P04150 whole entry, looked up, the tested form may be a part): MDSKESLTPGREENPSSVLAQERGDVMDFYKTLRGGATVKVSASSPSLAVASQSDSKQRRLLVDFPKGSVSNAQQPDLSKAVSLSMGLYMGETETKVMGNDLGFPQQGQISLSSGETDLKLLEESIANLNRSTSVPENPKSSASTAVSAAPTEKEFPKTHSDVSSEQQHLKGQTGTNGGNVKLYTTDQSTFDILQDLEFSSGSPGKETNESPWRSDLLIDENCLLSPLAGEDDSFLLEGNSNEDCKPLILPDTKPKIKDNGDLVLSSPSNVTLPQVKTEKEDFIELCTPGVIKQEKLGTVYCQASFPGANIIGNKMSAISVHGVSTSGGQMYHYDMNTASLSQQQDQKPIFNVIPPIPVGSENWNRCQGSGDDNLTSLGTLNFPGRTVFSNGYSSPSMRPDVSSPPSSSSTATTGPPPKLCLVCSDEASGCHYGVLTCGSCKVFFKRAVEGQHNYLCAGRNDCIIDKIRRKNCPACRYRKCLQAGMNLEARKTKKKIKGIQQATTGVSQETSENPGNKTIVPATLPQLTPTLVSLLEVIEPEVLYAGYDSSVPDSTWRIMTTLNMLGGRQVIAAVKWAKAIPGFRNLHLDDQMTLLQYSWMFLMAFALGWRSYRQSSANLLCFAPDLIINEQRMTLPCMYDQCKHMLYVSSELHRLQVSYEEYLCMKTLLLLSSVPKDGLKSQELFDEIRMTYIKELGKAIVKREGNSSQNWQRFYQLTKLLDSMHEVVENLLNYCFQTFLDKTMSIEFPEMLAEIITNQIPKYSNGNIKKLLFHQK

[7] = target: Glucocorticoid receptor (Homo sapiens) (UniProt P04150); experiment: GR-EFC Redistribution (AID 451; calls by dose curve; further: potency means the concentration at half of the fitted maximal effect); settings: CHO-K1 GR-EFC translocation, beta-gal luminescence, 2 h
In short: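 CHO-K1 cells stably expressing nuclear-localized β-gal enzyme acceptor and GR fused C-terminally to the enzyme donor fragment; ligand-driven nuclear translocation restores β-gal by complementation. Compounds titrated up to 46 uM final, 2 h at 37 °C; luminescence read.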

[8] = target: Mitogen-activated protein kinase 10 (Mus musculus) (UniProt Q61831); experiment: JNK3 AlphaScreen Assay (AID 530; active means well fitted curve in either direction with a large enough effect, not every such curve was filed as active;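 further: kinase came from lysate of stimulated human HepG2 cells; signal reports phosphorylation of biotinylated GST-cJun 1-79 at Ser73 with 10 µM ATP; on the % scale 0 is the no-effect control and ±100 the full control effect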); settings: JNK3 lysate, c-Jun phosphorylation; series mostly up to 57.1 µM
In short: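 Inhibitors reduce antibody binding to phosphorylated biotin-cJun, lowering AlphaScreen luminescence. Lysates from HepG2 cells pre-activated by IL-1beta plus TNF-alpha supplied JNK3; compounds were titrated.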

[9] = target: Cytochrome P450 2C9 (Homo sapiens) (UniProt P11712); experiment: qHTS Assay for Inhibitors and Substrates of Cytochrome P450 2C9 (AID 883); settings: recombinant CYP2C9, luciferin-H luminescence, 60 min; series mostly up to 57.1 µM; further: potency means the concentration at half of the fitted maximal effect; nearly all actives have a fitted effect of over 60% in size
In short: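 CYP2C9 deoxyluciferin hydroxylation, 37C, 60 min with NADPH regeneration; 10nM enzyme, 100uM Luciferin-H (KM). Glo detection reagent stopped reaction; luminescence normalized to sulphaphenazole (57uM) full inhibition.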

[10] = target: Cytochrome P450 3A4 (Homo sapiens) (UniProt P08684); experiment: qHTS Assay for Activators of Cytochrome P450 3A4 (AID 885); settings: recombinant CYP3A4, Luciferin-PPXE luminescence, 60 min; series mostly up to 57.1 µM; further: nearly all actives have a fitted effect of over 65% in size
Cytochrome P450 3A4 (Homo sapiens), sequence (P08684 whole entry, looked up): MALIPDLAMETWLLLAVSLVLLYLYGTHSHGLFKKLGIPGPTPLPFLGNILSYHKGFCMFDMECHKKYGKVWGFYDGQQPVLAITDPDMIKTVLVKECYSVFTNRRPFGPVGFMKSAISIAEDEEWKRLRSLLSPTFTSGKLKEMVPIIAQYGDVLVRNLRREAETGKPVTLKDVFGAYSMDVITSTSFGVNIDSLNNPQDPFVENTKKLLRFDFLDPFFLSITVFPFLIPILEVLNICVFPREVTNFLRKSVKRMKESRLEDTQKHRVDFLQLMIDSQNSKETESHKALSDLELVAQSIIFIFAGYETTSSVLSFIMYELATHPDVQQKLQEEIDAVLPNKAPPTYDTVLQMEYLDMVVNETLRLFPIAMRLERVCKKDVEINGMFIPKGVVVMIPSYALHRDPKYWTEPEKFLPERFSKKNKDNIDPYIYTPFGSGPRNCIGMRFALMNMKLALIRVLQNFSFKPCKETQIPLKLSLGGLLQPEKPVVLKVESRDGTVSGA
In short: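 Human CYP3A4 (20 nM) with Luciferin-PPXE at 25 uM (its KM) in 200 mM KPO4; 10 min compound preincubation, then NADPH regeneration and 60 min reaction at RT. Luciferin read by luminescence; normalized to 57 uM ketoconazole full inhibition.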

[11] = target: Cytochrome P450 2D6 (Homo sapiens) (UniProt P10635); experiment: qHTS Assay for Inhibitors and Substrates of Cytochrome P450 2D6 (AID 891); settings: recombinant CYP2D6, luciferin-ME EGE luminescence; series mostly up to 57.1 µM; further: potency means the concentration at half of the fitted maximal effect; nearly all actives have a fitted effect of over 60% in size
In short: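 Human CYP2D6 (5 nM) with 30 uM Luciferin-ME EGE (at Km) in 100 mM KPO4, compound preincubated 10 min, then NADPH regeneration system for 60 min at room temperature. Luciferin read by luminescence; normalized to 1.43 uM quinidine.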

[12] = target: Cytochrome P450 2C19 (Homo sapiens) (UniProt P33261); experiment: qHTS Assay for Inhibitors and Substrates of Cytochrome P450 2C19 (AID 899); settings: recombinant CYP2C19, luciferin-H EGE luminescence; series mostly up to 57.1 µM; further: potency means the concentration at half of the fitted maximal effect; nearly all actives have a fitted effect of over 60% in size
Cytochrome P450 2C19 (Homo sapiens), sequence (P33261 whole entry, looked up): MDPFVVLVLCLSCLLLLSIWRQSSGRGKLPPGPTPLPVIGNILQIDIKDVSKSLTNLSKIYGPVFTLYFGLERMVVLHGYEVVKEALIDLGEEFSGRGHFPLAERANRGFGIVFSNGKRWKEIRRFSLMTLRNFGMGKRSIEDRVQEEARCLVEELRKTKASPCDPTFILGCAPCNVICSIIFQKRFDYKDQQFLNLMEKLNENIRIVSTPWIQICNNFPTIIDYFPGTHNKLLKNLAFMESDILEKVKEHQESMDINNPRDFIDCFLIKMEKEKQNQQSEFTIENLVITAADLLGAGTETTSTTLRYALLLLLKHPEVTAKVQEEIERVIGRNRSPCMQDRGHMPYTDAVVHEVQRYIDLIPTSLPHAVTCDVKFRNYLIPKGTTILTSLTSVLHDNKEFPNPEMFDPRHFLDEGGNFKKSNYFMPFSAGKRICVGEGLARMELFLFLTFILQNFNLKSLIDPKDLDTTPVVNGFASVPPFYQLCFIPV
In short: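 In 50mM KPO4, the reaction held 5nM enzyme and KM-level (10uM) Luciferin-H EGE; it ran 60 min at 37C after NADPH regeneration and a 10 min compound preincubation. Luminescence values were scaled to 57uM ketoconazole as complete inhibition.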

[13] = target: Dual specificity protein kinase CLK4 (Homo sapiens) (UniProt Q9HAZ1); experiment: qHTS Assay for Inhibitors of CDC-like Kinase 4 (Kinase-Glo Assay) (AID 1770); settings: recombinant Clk4, Kinase-Glo ATP depletion luminescence; series mostly up to 66.7 µM; further: nearly all actives have a fitted effect of over 65% in size; further: potency means the concentration at half of the fitted maximal effect
Dual specificity protein kinase CLK4 (Homo sapiens), sequence (Q9HAZ1 whole entry, looked up): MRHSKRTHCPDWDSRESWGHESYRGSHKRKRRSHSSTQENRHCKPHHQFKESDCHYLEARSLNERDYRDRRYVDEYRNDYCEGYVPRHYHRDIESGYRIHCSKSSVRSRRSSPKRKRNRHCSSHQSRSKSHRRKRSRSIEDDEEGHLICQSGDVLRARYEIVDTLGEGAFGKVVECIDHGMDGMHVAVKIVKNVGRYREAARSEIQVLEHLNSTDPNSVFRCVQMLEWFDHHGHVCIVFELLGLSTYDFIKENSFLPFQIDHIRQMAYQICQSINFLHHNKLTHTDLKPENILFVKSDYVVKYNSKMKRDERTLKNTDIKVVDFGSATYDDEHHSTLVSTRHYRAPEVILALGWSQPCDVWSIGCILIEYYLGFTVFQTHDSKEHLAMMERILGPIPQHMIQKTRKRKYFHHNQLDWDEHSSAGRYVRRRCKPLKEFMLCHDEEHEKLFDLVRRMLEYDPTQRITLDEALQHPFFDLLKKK
In short: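 Readout: Kinase-Glo luminescence from ATP left after a 4.5 h room-temperature reaction of 25 nM Clk4 with 100 uM RS peptide and 1 uM ATP (final). Buffer: 25 mM Tris pH 7.5, 10 mM MgCl2.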

[14] = target: Dual specificity protein kinase CLK4 (Homo sapiens) (UniProt Q9HAZ1); experiment: qHTS Assay for Inhibitors of CDC-like Kinase 4 (ADP-Glo Assay) (AID 1771); settings: recombinant CLK4, ADP-Glo luminescence; series mostly up to 80 µM; further: nearly all actives have a fitted effect of over 70% in size; further: potency means the concentration at half of the fitted maximal effect
In short: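 Luminescence from ADP-Glo reports ADP produced by 25 nM Clk4 acting on 100 uM RS repeat peptide with 1 uM ATP over 1 hr at room temperature; residual ATP is depleted before ADP is converted to ATP for detection.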

[15] = target: Ubiquitin carboxyl-terminal hydrolase 1 (Homo sapiens) (UniProt O94782); experiment: Inhibitors of USP1/UAF1: Pilot qHTS (AID 504865); settings: purified USP1/UAF1, Ub-rhodamine cleavage fluorescence; series mostly up to 54.9 µM;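 further: rhodamine fluorescence freed from ubiquitin-rhodamine substrate followed over time; top concentration of the series differs between compounds; on the % scale 0 is the no-effect control and ±100 the full control effect; nearly all actives have a fitted effect of over 35% in size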
Ubiquitin carboxyl-terminal hydrolase 1 (Homo sapiens), sequence (O94782 whole entry, looked up): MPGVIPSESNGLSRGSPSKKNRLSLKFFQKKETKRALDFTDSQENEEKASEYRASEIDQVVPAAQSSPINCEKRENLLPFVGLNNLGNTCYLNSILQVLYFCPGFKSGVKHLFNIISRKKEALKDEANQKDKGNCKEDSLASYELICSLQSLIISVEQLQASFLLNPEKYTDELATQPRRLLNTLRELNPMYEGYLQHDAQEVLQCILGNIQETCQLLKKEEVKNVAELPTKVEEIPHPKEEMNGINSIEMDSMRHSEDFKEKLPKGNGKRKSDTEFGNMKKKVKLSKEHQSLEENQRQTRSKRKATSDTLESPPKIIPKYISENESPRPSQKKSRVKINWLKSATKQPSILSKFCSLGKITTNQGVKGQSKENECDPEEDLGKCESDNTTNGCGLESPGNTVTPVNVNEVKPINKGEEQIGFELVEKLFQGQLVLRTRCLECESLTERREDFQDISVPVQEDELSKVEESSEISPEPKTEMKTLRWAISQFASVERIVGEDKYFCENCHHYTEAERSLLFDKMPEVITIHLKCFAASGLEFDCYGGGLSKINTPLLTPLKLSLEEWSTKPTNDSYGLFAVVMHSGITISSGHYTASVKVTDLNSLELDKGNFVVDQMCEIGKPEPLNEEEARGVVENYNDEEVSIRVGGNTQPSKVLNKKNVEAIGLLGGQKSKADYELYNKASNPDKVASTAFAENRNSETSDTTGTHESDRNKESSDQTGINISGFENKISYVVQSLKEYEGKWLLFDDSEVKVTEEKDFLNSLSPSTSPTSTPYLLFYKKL
In short: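 1nM USP1/UAF1 + cpd, 15 min RT; start w/ Ub-Rho 150nM final; kinetic FL 480/540 nm, 6 reads q60 s. Buffer 50mM HEPES pH 7.8, 0.5mM EDTA, 1mM TCEP, 0.01% Tween-20, 0.1 mg/ml BSA.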

[16] = Primary qHTS for small molecule stabilizers of the endoplasmic reticulum resident proteome: Secreted ER Calcium Modulated Protein (SERCaMP) assay (AID 1508630); settings: SH-SY5Y GLuc-SERCaMP (Gaussia luciferase released on ER calcium loss) secretion, thapsigargin, luminescence; series mostly up to 38.4 µM; further: on the % scale 0 is the no-effect control and ±100 the full control effect
In short: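 GLuc-SERCaMP-expressing SH-SY5Y cells, pretreated 16 h with compound, are challenged with thapsigargin to empty ER calcium stores; after 4 h, coelenterazine is added directly to the medium and luminescence is imaged.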

[17] = target: 3',5'-cyclic-AMP phosphodiesterase 4B (Homo sapiens) (UniProt Q07343); experiment: qHTS Assay for Inhibitors of PDE-IV (AID 607; active means well fitted activation curve with a large enough effect in the main read-out, with a control signal flat, not every such curve was filed as active; further: % of control where 0% means no effect); settings: HEK293 ACTOne CNG channel cells, membrane potential fluorescence; series mostly up to 22.9 µM
3',5'-cyclic-AMP phosphodiesterase 4B (Homo sapiens), sequence (Q07343 whole entry, looked up): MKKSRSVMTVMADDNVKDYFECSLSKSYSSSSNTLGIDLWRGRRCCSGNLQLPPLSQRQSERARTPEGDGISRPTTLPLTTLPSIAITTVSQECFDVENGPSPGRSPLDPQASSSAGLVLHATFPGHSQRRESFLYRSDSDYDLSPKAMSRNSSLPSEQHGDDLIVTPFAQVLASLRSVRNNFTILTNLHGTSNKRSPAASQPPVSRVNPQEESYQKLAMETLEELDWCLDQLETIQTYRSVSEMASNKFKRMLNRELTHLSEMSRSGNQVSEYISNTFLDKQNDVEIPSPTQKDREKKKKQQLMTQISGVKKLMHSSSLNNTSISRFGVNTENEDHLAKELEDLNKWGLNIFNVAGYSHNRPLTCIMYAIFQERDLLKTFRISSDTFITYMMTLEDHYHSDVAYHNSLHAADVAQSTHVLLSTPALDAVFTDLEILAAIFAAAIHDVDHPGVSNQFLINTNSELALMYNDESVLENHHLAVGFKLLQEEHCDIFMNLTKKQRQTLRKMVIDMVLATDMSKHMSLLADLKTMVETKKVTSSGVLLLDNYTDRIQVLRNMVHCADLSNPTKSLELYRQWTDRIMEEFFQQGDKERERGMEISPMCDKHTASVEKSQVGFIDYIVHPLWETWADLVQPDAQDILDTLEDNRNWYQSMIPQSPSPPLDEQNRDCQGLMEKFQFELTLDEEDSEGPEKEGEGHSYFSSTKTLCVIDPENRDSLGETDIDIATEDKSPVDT
In short: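 HEK293 ACTOne cells with CNG channel (1000/well), endogenous PDE4; membrane potential dye, compounds up to 22.9 uM final. Fluorescence Ex 535/Em 590; RO 20-1724 (100 uM final) as reference.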

[18] = qHTS Assay for Identification of Small Molecule Agonists for Hypoxia Response Element Signaling Pathway (AID 914; active means well fitted activation curve with a large enough effect in the signal ratio, with a control signal flat, not every such curve was filed as active; the % refers to the signal ratio; further: % of control where 0% means no effect); settings: ME-180 (cervical carcinoma) HRE-bla reporter, beta-lactamase ratio, CoCl2, 17 h; activation: hits give high values
In short: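 Cells were plated overnight, pin-dosed with compound in a titration series, co-stimulated with EC50 CoCl2 and incubated 17 hours at 37 degrees Celsius. CCF4 substrate was then loaded, and AC50 values came from the 460nm/530nm ratio.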

[19] = target: Cytochrome P450 3A4 (Homo sapiens) (UniProt P08684); experiment: qHTS Assay for Inhibitors and Substrates of Cytochrome P450 3A4 (AID 884); settings: recombinant CYP3A4, Luciferin-PPXE luminescence; series mostly up to 57.1 µM; further: potency means the concentration at half of the fitted maximal effect; nearly all actives have a fitted effect of over 50% in size
In short: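 20 nM human CYP3A4 with 25 uM Luciferin-PPXE (at KM) in 200 mM KPO4, preincubated 10 min with compound; NADPH regeneration started a 60 min RT reaction. Luciferin detected by luminescence, normalized to 57 uM ketoconazole as full inhibition.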

SMILES | Potency [1] | activity change, negative = inhibition [2] [%] | Potency [3] | activity change, negative = inhibition [4] [%] | activity, negative = inhibition [5] [%] | Potency [6] [µM] | Potency [7] [µM] | Potency [8] | Potency [9] | Potency [10] | Potency [11] | Potency [12] | Potency [13] | Potency [14] | Potency [15] | outcome [16] | Potency [17] | activation [18] [%] | Potency [19]
c1cncc(-c2nccc(NCc3cccs3)n2)c1 | > 11.4 µM | 4.03 | 0.2 µM (active) | 13.5 | -3.1 | > 46 | > 46 | inactive | 0.398 µM (active) | inactive | 0.631 µM (active) | 7.94 µM (active) | 14.1 µM (active) | 10 µM (active) | inactive | inactive |  |  | 
COc1ccc(Oc2ncc3ncc(=O)n(C4CC4)c3n2)cc1 | > 11.4 µM | -1.59 | 5.01 µM (active) | 5.04 | -19.9 | > 9.22 | > 46 | inactive |  | inactive |  |  | inactive | inactive | inactive | inactive | inactive | -9.06 | 
CN1CCN(c2ncnc3ccc(-c4cccnc4)cc23)CC1 | > 11.4 µM | -5.19 |  | 17 | 2.81 | > 46 | > 46 | inactive |  | inactive |  |  | 12.6 µM (active) | 14.1 µM (active) | inactive | inactive | inactive | -3.4 | 
Cc1noc(C)c1-c1nccc(NCc2cccs2)n1 | > 11.4 µM | 3.65 | 0.501 µM (active) | -16.6 | 2.65 | > 46 | > 46 | inactive |  | inactive |  |  | 22.4 µM (active) | 35.5 µM (active) |  | inactive |  |  | 
c1ccc(Nc2nc(-c3ccc4c(c3)OCO4)nc3ccccc23)cc1 | 9.63 µM (active) | -19.9 | 1.26 µM (active) | -26.1 | -2.81 | > 46 | > 46 | inactive |  | inactive |  | 3.16 µM (active) | 28.2 µM (active) | 31.6 µM (active) | inactive | inactive |  |  | 5.01 µM (active)
COc1ccc(-c2nc3cncnc3n(-c3ccccc3)c2=O)cc1 | > 11.4 µM | -9.87 |  | -10.5 | -2.81 | > 9.22 | > 46 | inactive |  |  |  |  | inactive | inactive | inactive | inactive |  |  | 
